Source: PubChem BioAssay
JMJD2E inh: blocks human JMJD2E demethylase activity. Potency, µM (top dose mostly 57.1 µM), for the others: top-dose activity change, negative = inhibition, hits mostly inhibitors. JMJD2E catalytic domain, FDH-coupled NADH fluorescence (FDH is formaldehyde dehydrogenase). B2RXH2. AID 2147. actives 1.6% (n = 230,000); active means well fitted inhibition curve with a large enough effect, not every such curve was filed as active; inconclusive means small, poorly fitted or top-dose-only effect, or another doubt; inactive means no such curve, though single readings can be large or run the other way;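 further: potency means the concentration at half of the fitted maximal effect; 0% = wells with enzyme and -100% = buffer wells without enzyme; nearly all actives have a fitted effect of over 50% in size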
Target sequence (B2RXH2 1-337 limits assumed): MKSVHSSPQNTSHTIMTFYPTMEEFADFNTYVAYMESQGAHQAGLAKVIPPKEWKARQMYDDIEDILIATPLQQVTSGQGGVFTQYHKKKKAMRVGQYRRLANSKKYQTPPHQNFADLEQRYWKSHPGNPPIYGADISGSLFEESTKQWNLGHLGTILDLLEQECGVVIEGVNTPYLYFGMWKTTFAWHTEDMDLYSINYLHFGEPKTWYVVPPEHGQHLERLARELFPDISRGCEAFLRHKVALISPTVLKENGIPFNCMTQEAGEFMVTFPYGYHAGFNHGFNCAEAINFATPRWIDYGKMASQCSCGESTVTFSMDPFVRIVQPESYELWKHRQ
HTT cytoprotect: cytoprotection in Huntington HTT-Q103 PC12 cell model; PC12 HTT-Q103 induced, cytoprotection, ATP luminescence, 40 h; Potency, µM (series often up to 56.4 µM), for the others: cytoprotection (ATP increase), hits mostly activators; actives 0.14% (n = 230,000); AID 1471; further: potency means the concentration at half of the fitted maximal effect; % of control where 0% means no effect; nearly all actives have a fitted effect of over 45% in size
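Compounds added alongside 100 nM tebufenozide, which induces toxic Q103 huntingtin exon 1-GFP in stable PC12 cells; surviving cells quantified by luminescent ATP measurement. Medium: phenol red-free DMEM, 5% equine and 5% calf serum.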
VDR inh: blocks the human vitamin D receptor; P11473; VDR-SRC2-3 peptide fluorescence polarization, 2 h; Potency, µM, for the others: max response, negative = inhibition, actives largely listed as inhibitors; actives 0.93% (n = 400,000); further: potency means the concentration at half of the fitted maximal effect; on the % scale 0 is the no-effect control and ±100 the full control effect
Target sequence (P11473 whole entry, looked up): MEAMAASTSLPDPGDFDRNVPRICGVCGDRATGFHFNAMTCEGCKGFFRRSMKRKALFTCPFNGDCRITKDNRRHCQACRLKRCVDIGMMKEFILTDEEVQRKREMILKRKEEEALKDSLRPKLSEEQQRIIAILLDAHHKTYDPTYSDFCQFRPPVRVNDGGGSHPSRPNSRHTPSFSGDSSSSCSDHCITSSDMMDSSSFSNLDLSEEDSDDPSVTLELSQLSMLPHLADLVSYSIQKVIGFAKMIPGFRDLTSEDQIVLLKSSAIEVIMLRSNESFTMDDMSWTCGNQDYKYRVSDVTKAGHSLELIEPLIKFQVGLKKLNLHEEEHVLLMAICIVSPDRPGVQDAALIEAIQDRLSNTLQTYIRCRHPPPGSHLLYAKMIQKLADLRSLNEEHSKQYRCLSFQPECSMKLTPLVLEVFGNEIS
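VDR–SRC2-3 interaction, FP format. Cmpds 23 nl via pintool, brief spin, 2 h ambient incubation.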
RGS12 GoLoco inh: inhibitors of human Gai1-RGS12 GoLoco interaction (red fluorophore). Potency, µM (doses to about 61.6 µM), for the others: at the highest dose activity, negative = inhibition, actives largely listed as inhibitors. actives 0.44% (n = 230,000). P63096. Gai1:RGS12 GoLoco peptide FP, rhodamine, 10 min. AID 880; active means well fitted inhibition curve with a large enough effect, not every such curve was filed as active; inactive means no such curve, though single readings can be large or run the other way; further: potency means the concentration at half of the fitted maximal effect; on the % scale 0 is the no-effect control and ±100 the full control effect; nearly all actives have a fitted effect of over 30% in size
Coupling enz: coupling enzyme interference in Giardia aldolase counter-screen; actives 0.67% (n = 290,000); coupling enzyme system counterscreen, AmpLite Red fluorescence; activity change, negative = inhibition, % at 58.2 µM, hits read low; in the data active means activity change below about -30%; further: on the % scale 0 is the no-effect control and ±100 the full control effect
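Activity here indicates interference with the coupling reaction, not aldolase inhibition. Compounds at 57.5 uM final met coupling enzymes for 10 min at RT; substrate and AmpLite Red detection followed, with a 525/598 nm fluorescence read after 20 min.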
HTT aggregate: reduces HttQ103-GFP aggregates in PC12 cells; PC12 HttQ103-GFP aggregates, Acumen cytometry, 40 h; Potency, µM (titrated, usually from 46.1 µM), for the others: top-dose activity change, negative = inhibition, usual class: inhibitors; actives 1.1% (n = 220,000); AID 1688; further: potency means the concentration at half of the fitted maximal effect; on the % scale 0 is the no-effect control and ±100 the full control effect; nearly all actives have a fitted effect of over 60% in size
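PC12/HTTQ103-GFP, ecdysone-inducible; teb 100 nM; cpd qHTS titration; GFP aggregates read on laser cytometer, Ex 488/Em 500-530 nm.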
USP1 UbRho: USP1-UAF1 deubiquitinase inhibition validated | shares compounds with VDR inh | Ub-Rhodamine cleavage, fluorescence kinetic read | Potency, µM (doses to about 114 µM), for the others: top-dose activity change, negative = inhibition, actives largely listed as inhibitors | actives 50% (n = 50)
VDR confirm: inhibits human vitamin D receptor, primary hit validation; actives 89% (n = 840); VDR-coactivator inhibition assay, qHTS confirmation; shares compounds with VDR inh; AID 602199; Potency, µM, hits mostly inhibitors; further: potency means the concentration at half of the fitted maximal effect
VDR FP: VDR (human) coactivator binding inhibition, fluorescein polarization; shares compounds with VDR inh; VDR-coactivator binding, fluorescein fluorescence polarization; Potency, µM (top dose mostly 57.1 µM), for the others: at the highest dose activity change, negative = inhibition, usual class: inhibitors; actives 48% (n = 840); further: potency means the concentration at half of the fitted maximal effect
VDR bla reporter: VDR (human) inhibition, cell-based beta-lactamase validation; Potency, µM (top dose mostly 46.1 µM), for the others: at the top dose activity change, negative = inhibition, usual class: inhibitors; VDR beta-lactamase reporter cells, FRET ratio; cells co-treated with VDR agonist LG190178; shares compounds with VDR inh; actives 23% (n = 840); AID 602202; further: potency means the concentration at half of the fitted maximal effect; on the % scale 0 is the no-effect control and ±100 the full control effect
VDR viability: cell toxicity, VDR inhibitor hit counter-screen | shares compounds with VDR inh | cytotoxicity counter-screen, cell viability, qHTS | Potency, µM (titrated, usually from 48.3 µM), without a hit: top-dose activity change, negative = cytotoxicity, actives largely listed as cytotoxic | actives 18% (n = 840);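 further: potency means the concentration at half of the fitted maximal effect; plate controls were DMSO for no effect and high-concentration cycloheximide for full effect; nearly all actives have a fitted effect of over 75% in size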
Active calls of the source: *; ? = inconclusive; / = not tested or not shown; ! = a repeat was not active; [ ] = remark or other dose. Hits are enriched below; roughly 2.3% of the tested compounds scored in any of these assays. Unless noted, the call rests on the fitted dose curve; in most records, active means well fitted curve in the direction sought with a large enough effect; inconclusive means small, poorly fitted or top-dose-only effect, or another doubt; inactive means no such curve, though single readings can be large; an effect the other way counts as inactive or inconclusive.

SMILES | JMJD2E inh | HTT cytoprotect | VDR inh | RGS12 GoLoco inh | Coupling enz | HTT aggregate | VDR confirm | VDR FP | VDR bla reporter | VDR viability | others
CN(C)c1ccc(C(=S)N2CCN(c3ccc([N+](=O)[O-])cc3)CC2)cc1 | -5% | -4%[10 µM] | 79µM* | 20µM* | -30* | -7%[9.22 µM] | 27* | ? | -11% | 13%
O=C(/C=C/c1ccc(Br)cc1)c1ccc(NC2=NCCCS2)cc1 | 6% | / | 22µM* | 17% | -11 | 1% | 15* | 10µM* | ? | 18µM*
O=C(O)/C=C/c1ccc(O)cc1 | / | / | -14% | / | / | / | / | / | / | /
O=C(Cc1ccccc1)Nc1sc2c(c1C(=O)Nc1ccc(Cl)cc1)CCCC2 | / | / | 28µM* | / | / | / | 3.2* | 2.2µM* | -13% | 7%
O=C(CCC(=O)Nc1ccc(Br)cc1)N/N=C/c1cc([N+](=O)[O-])ccc1O | ? | -39% | 14% | 6% | 4 | ? | / | / | / | /
COC(=O)c1ccccc1NC(=O)c1nc(S(=O)(=O)Cc2ccccc2)ncc1Cl | / | / | ? | / | / | / | 3.2* | 3.2µM* | 9.2µM* | 21µM*
S=C(Nc1ccc(N2CCOCC2)cc1)Nc1ccc2snnc2c1 | -26% | -28% | -15% | 6% | -18 | -20% | / | / | / | /
COc1ccc(/C=C2\SC(=O)NC2=S)cc1OC | -28% | -15%[10 µM] | 10µM* | 38% | 9 | -23% | 3* | 24% | 21% | -12%
Cc1ccc2c(c1C)C(=O)C(=O)N2 | / | / | -24% | / | / | / | / | / | / | /
O=C(Nc1ccc(NC(=O)c2ccccc2Cl)nc1)c1ccco1 | / | / | 11% | / | 3 | / | / | / | / | /
COc1cccc(-c2cc(C(F)(F)F)nc(-n3nc(C)c(Br)c3C)n2)c1 | / | / | 10% | / | / | / | / | / | / | /
CCOc1cc(/C=C2\CN(C)C/C(=C\c3ccc(O)c(OCC)c3)C2=O)ccc1O | / | / | ? | / | 0 | / | 18* | ? | 2.9µM* | 27µM*
O=[N+]([O-])c1ccc2c(c1)S(=O)(=O)C=C2 | / | / | 13µM* | / | -2 | / | 22* | ? | 3.7µM* | 6µM*
CCc1ccc(CNC(=O)c2ccc3nc(SCc4ccc(F)cc4)n(C)c3c2)cc1 | / | / | -8% | / | / | / | / | / | / | /
O=C1ON=C(c2ccccc2)/C1=C/c1ccc(OS(=O)(=O)c2ccccc2)cc1 | ? | 12%[10 µM] | ? | -8% | 3 | ? | 3.5* | 3.2µM* | 2% | 8%
Cc1ccc(Cl)cc1NC(=O)Cn1c(=O)n(C(C)C)c(=O)c2oc3ccccc3c21 | / | / | -13% | / | / | / | / | / | / | /
Cc1nc2n(c(=O)c1CCN1CCC(c3noc4cc(F)ccc34)CC1)CCCC2O (stereo unspecified) | / | / | -12% | / | / | / | / | / | / | /
N#CC1=C(SCC(=O)NC2CC2)NC(=O)C(C#N)C12CCCCC2 (stereo unspecified) | 2% | -5% | -3% | -1% | 3 | -13% | / | / | / | /
Cc1ccc(S(=O)(=O)c2nnn3c2nc(N2CCOCC2)c2sccc23)cc1C | / | / | 1% | / | / | / | / | / | / | /
CCOC(=O)C1C(=O)NC(SCC(=O)Nc2nccs2)=C(C#N)C1c1ccccc1OCC (stereo unspecified) | -5% | -9%[10 µM] | 35µM* | 19% | 5 | -15% | 12* | ? | 16% | ?
CC(C)c1nnc(NC(=O)c2nc(S(=O)(=O)Cc3ccccc3F)ncc2Cl)s1 | / | / | 20µM* | / | / | / | 8.4* | 3.2µM* | 18µM* | 21µM*
O=C(c1cccs1)c1no[n+]([O-])c1C(=O)c1cccs1 | ? | -88% | 45µM* | -11% | -67* | ? | 6.3* | 3.5µM* | 2.6µM* | 3µM*
COc1ccc2c(c1OC)C(Cc1ccccc1)N1CCc3cc4c(cc3C1=C2)OCO4 (stereo unspecified) | -2% | -43%[1.9 µM] | 32µM* | 22% | -33* | / | / | / | / | / | USP1 UbRho=42µM*
CCS(=O)(=O)c1ccc2oc(Nc3cc(C)cc(C)c3)nc2c1 | -3% | -51% | 0% | 15% | -6 | -5% | / | / | / | /
O=c1[nH]c(/C=C/c2ccccc2Cl)c([N+](=O)[O-])c(=O)[nH]1 | / | / | 35µM* | / | 16 | / | 19* | 11µM* | 17% | 26%
SMILES | JMJD2E inh | HTT cytoprotect | VDR inh | RGS12 GoLoco inh | Coupling enz | HTT aggregate | VDR confirm | VDR FP | VDR bla reporter | VDR viability | others
O=[N+]([O-])c1c(Nc2ccc(O)cc2)cc(Cl)c2nonc12 | / | / | ? | / | 3 | / | 2.5* | 2µM* | ? | 9.5µM*
N[C@@H](Cc1cc(-c2ccc(Cl)cc2Cl)cc(CP(=O)(O)O)c1O)C(=O)O | 4% | 8% | 45µM* | -21% | 19 | / | / | / | / | / | USP1 UbRho=42µM*
O=C(Oc1oc(-c2ccco2)nc1C=Nc1ccccc1)c1ccoc1 | 3% | -15% | 50µM* | -4% | -3 | 13%[9.22 µM] | ? | ? | ? | ?
COC(=O)c1ccccc1NC(=O)CSc1nc2sc3c(c2c(=O)[nH]1)CCCC3 | / | / | 14µM* | / | / | / | ? | 4µM* | 3% | 4%
O=C(Oc1oc(-c2ccco2)nc1C=Nc1ccccc1)c1ccco1 | -1% | 7%[1.9 µM] | 28µM* | -2% | 0 | 8% | 6* | ? | ? | -10%
COc1ccc(NC(=O)/C(Cl)=C(/Cl)S(=O)Cc2ccc(Cl)cc2)cn1 (stereo unspecified) | 1% | -155% | 11µM* | 3% | -1 | 4.5µM* | 4.2* | 2.8µM* | 1.8µM* | 11µM*
Cc1ccccc1-c1cncnc1Nc1ccc(F)cc1 | 3% | 8% | -10% | 0% | -3 | / | / | / | / | /
